Results filed as inconclusive are left out. Calls of active or inactive are those of the source. Unless noted, calls come from the whole dose curve.
Experiments:
[1] = Nuclear factor erythroid 2-related factor 2/antioxidant responsive element (Nrf2/ARE) small molecule agonists: qHTS cell viability counter screen in human keratinocytes (AID 1919968; active = well fitted curve in the direction sought with a large enough effect in the repeat runs; an effect the other way counts as inactive or inconclusive; note: nearly all actives have a fitted effect of over 55% in size)
In short: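 CellTiter-Fluor fluorescence, read 1 h after reagent, gave viability in the same wells as the ARE-luciferase assay. KeratinoSens cells (1,500/well) had 23 h compound exposure at 37 C/5% CO2 following 5 h plating.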

[2] = Nuclear factor erythroid 2-related factor 2/antioxidant responsive element (Nrf2/ARE) small molecule agonists: luciferase reporter gene qHTS assay in human keratinocytes (AID 1919969); note: nearly all actives have a fitted effect of over 35% in size
[3] = molecular target: Gonadotropin-releasing hormone receptor (Homo sapiens) (UniProt P30968); assay: Human gonadotropin-releasing hormone receptor (GnRHR) small molecule agonists, calcium flux assay in GnRHR-HEK293 cells (AID 1920063); note: nearly all actives have a fitted effect of over 35% in size
In short: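 Agonist mode: compounds at 15 concentrations, in triplicate, went onto calcium dye-loaded GnRHR-HEK293 cells. Intracellular calcium was then followed as 480/540 nm fluorescence at 1 s intervals over 3 min.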

[4] = molecular target: KiSS-1 receptor (Homo sapiens) (UniProt Q969F8); assay: Human kisspeptin (KISS1R) small molecule agonists, calcium flux assay in KISS1R-HEK293 cells (AID 1920064; active = well fitted curve in the direction sought with a large enough effect in the repeat runs; an effect the other way counts as inactive or inconclusive)
In short: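 Agonist mode: intracellular calcium rise tracked at 1 s intervals over 3 min (480/540 nm) immediately after compound addition to dye-loaded KISS1R-HEK293 stable cells. Each compound tested at 15 concentrations in triplicate.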

[5] = G protein-coupled receptor (GPCR) small molecule agonists, calcium flux assay: HEK293 wild type cell line counter screen (AID 1920065)
In short: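 Calcium flux counter screen: compound added in agonist mode at 15 concentrations in triplicate to dye-loaded parental HEK293 cells. Fluorescence (480/540) read kinetically for 3 min; ATP served as positive control.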

[6] = p53 small molecule agonists, cell-based qHTS assay with human liver microsomes: qHTS cell viability counter screen (AID 1963579); note: nearly all actives have a fitted effect of over 45% in size
In short: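 Cytotoxicity counter screen: p53RE-bla, 4,000 cells/well; 5 h settle, 37 C/5% CO2; cpd + HLM 0.5 mg/mL + NADPH 0.5 mg/mL (final); 16 h, 37 C; CellTiter-Glo, 30 min RT, luminescence.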

[7] = p53 small molecule agonists, cell-based qHTS assay with rat liver microsomes: qHTS cell viability counter screen (AID 1963580); note: nearly all actives have a fitted effect of over 45% in size
In short: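 Counter screen for cytotoxicity under metabolic activation: rat liver microsomes and NADPH, 0.5 mg/mL final each, added with compounds to p53RE-bla HCT-116 cells; 16 h at 37 C, then ATP luminescence read.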

[8] = p53 small molecule agonists, cell-based qHTS assay: qHTS cell viability counter screen (AID 1963581); note: nearly all actives have a fitted effect of over 45% in size
In short: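 Counter screen read by CellTiter-Glo luminescence (ATP content, 30 min at room temperature), run in the same wells as the beta-lactamase reporter read. HCT-116 p53RE-bla cells saw compounds for 16 h at 37 C.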

[9] = molecular target: 5-hydroxytryptamine receptor 2A (Homo sapiens) (UniProt P28223); assay: 5-hydroxytryptamine receptor 2A (HTR2A) small molecule antagonists, cell-based qHTS assay (AID 1963586); note: nearly all actives have a fitted effect of over 45% in size
In short: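 CHO cells stably expressing human HTR2A were plated for 18 h at 37 C, then loaded with calcium dye for 1 h. Compounds were preincubated 5 min at room temperature before DOI (4 nM solution) was added. Kinetic fluorescence was read for 3 min.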

[10] = molecular target: Muscarinic acetylcholine receptor M1 (Homo sapiens) (UniProt P11229); assay: Cholinergic receptor muscarinic 1 (CHRM1) small molecule antagonists, cell-based qHTS assay (AID 1963588); note: nearly all actives have a fitted effect of over 40% in size
In short: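 Compounds were tested at 15 concentrations in three independent runs. Dye-loaded CHRM1-CHO cells were exposed 5 min at room temperature before stimulation by acetylcholine added at 50nM. Intracellular calcium was read kinetically on FDSS for 3 min.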

[11] = molecular target: Muscarinic acetylcholine receptor M1 (Homo sapiens) (UniProt P11229); assay: Cholinergic receptor muscarinic 1 (CHRM1) small molecule agonists, cell-based qHTS assay (AID 1963589); note: nearly all actives have a fitted effect of over 35% in size
In short: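 Agonist-mode calcium-flux screen: compounds at 15 concentrations, three independent runs, were pin-transferred onto dye-loaded human CHRM1-CHO cells. Fluorescence was then recorded kinetically every second over minutes.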

[12] = cAMP Responsive Elements (CRE) small molecule agonists, cell-based qHTS assay (AID 1963590)
In short: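 Agonist mode: compound added to CRE-bla HEK 293T cells (2,000/well, 18 h after plating) for 3 h at 37 C/5% CO2. Reporter activity detected via FRET beta-lactamase substrate, 2 h room-temperature loading.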

[13] = cAMP Responsive Elements (CRE) small molecule antagonists, cell-based qHTS assay (AID 1963591; active = well fitted inhibition curve with a large enough effect in the signal ratio in the repeat runs, not every such curve was filed as active; the % refers to the signal ratio)
In short: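 Antagonist mode: compounds are added alongside the adenylyl cyclase activator NKH477 (0.25 uM final) to CRE-bla HEK293T cells for 3 h. LiveBLAzer FRET substrate, 2 h at room temperature, reports bla expression.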

[14] = molecular target: Beta-2 adrenergic receptor (Homo sapiens) (UniProt P07550); assay: Adrenergic beta2 receptor (ADRB2) small molecule antagonists, cell-based qHTS assay (AID 1963592); note: series mostly up to about 92 µM; nearly all actives have a fitted effect of over 50% in size
In short: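 Assay format: CHO-ADRB2 cells, 18-20hr seeding at 37C/5% CO2, then compound plus 1nM isoproterenol agonist mix for 0.5hr RT. Homogeneous time-resolved fluorescence cAMP detection after 1hr, expressed as 665/615 nm ratio.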

[15] = molecular target: Beta-2 adrenergic receptor (Homo sapiens) (UniProt P07550); assay: Adrenergic beta2 receptor (ADRB2) small molecule agonists, cell-based qHTS assay (AID 1963593);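 note: CHO cells stably overexpressing human ADRB2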
In short: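 CHO cells stably over-expressing ADRB2 were plated overnight at 37C, then dosed with compounds plus a stimulation mix containing 100uM IBMX and 25uM Ro-20-1724 for 0.5hr at room temperature. cAMP was measured by HTRF competition, 1hr.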

[16] = molecular target: D(2) dopamine receptor (Homo sapiens) (UniProt P14416); assay: Dopamine D2 receptor (DRD2) small molecule agonists, cell-based qHTS assay (AID 1963594); note: nearly all actives have a fitted effect of over 35% in size
In short: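 HEK293 cells stably expressing DRD2 were cultured 24 h at 37 C, then given Ro20-1724 (0.1 mM final) and compounds for 10 min at room temperature. NKH477 (200nM) was then added for 30 min. cAMP was read by HTRF.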

[17] = molecular target: D(2) dopamine receptor (Homo sapiens) (UniProt P14416); assay: Dopamine D2 receptor (DRD2) small molecule antagonists, cell-based qHTS assay (AID 1963595; active = well fitted inhibition curve with a large enough effect in the signal ratio in the repeat runs, with a control signal flat; the % refers to the signal ratio)
In short: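 In this cell-based antagonist screen, compounds act for 10 min at room temperature before a 30 min challenge with 12 nM quinpirole and 200 nM NKH477. cAMP is quantified by HTRF competition in DRD2-HEK293 cells containing 0.1 mM Ro20-1724.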

[18] = molecular target: 5-hydroxytryptamine receptor 2A (Homo sapiens) (UniProt P28223); assay: 5-hydroxytryptamine receptor 2A (HTR2A) small molecule agonists, cell-based qHTS assay (AID 1963587); note: nearly all actives have a fitted effect of over 30% in size
In short: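 HTR2A-CHO cells, plated 18 h at 37 C/5% CO2, dye-loaded 1 h at 37 C; compounds in DMSO added by pin tool (agonist mode). Intracellular calcium flux read as kinetic fluorescence on FDSS over 2 min at 1 s intervals.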

Measured: Potency

Muscarinic acetylcholine receptor M1 (Homo sapiens), sequence (P11229 whole entry, looked up): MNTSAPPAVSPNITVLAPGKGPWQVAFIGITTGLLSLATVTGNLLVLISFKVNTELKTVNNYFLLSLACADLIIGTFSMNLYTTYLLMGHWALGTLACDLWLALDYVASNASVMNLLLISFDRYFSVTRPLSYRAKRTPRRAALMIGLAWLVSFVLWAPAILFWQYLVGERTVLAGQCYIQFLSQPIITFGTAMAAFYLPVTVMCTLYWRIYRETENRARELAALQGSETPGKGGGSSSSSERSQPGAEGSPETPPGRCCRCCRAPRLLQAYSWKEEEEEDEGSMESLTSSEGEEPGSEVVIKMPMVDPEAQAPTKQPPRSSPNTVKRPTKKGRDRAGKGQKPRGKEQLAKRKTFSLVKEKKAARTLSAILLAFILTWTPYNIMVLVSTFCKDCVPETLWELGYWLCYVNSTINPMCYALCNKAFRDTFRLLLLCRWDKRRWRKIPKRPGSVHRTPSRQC
Gonadotropin-releasing hormone receptor (Homo sapiens), sequence (P30968 whole entry, looked up): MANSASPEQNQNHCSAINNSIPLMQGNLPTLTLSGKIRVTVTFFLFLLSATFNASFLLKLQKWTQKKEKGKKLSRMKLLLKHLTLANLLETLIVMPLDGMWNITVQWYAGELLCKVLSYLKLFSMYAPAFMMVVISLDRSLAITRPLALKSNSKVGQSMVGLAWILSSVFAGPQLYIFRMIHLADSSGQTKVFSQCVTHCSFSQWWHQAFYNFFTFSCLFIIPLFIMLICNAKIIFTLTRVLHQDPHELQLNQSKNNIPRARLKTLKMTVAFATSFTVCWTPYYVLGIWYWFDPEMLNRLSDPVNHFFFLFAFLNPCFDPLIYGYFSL
KiSS-1 receptor (Homo sapiens), sequence (Q969F8 whole entry, looked up): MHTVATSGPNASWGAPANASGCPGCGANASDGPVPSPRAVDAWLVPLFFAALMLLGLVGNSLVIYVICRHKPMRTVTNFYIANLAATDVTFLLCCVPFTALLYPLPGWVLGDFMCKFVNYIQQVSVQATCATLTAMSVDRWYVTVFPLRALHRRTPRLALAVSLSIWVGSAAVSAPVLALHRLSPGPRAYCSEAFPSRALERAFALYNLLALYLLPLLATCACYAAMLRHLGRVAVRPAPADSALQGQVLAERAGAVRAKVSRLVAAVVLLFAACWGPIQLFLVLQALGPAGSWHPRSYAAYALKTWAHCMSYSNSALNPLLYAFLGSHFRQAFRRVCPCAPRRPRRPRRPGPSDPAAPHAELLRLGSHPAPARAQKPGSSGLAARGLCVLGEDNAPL
5-hydroxytryptamine receptor 2A (Homo sapiens), sequence (P28223 whole entry, looked up): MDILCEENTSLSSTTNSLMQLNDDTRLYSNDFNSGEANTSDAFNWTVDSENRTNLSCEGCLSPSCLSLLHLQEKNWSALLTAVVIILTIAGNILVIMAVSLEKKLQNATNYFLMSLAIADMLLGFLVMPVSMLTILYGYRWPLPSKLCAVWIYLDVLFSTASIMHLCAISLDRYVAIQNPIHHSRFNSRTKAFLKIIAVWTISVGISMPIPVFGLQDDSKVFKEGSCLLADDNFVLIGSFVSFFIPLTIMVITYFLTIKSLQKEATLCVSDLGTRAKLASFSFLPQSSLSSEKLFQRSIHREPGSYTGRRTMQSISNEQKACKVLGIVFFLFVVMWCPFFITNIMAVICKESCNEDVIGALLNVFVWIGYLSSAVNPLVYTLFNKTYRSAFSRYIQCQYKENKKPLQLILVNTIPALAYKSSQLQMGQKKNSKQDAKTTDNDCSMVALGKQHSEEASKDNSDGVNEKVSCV
D(2) dopamine receptor (Homo sapiens), sequence (P14416 whole entry, looked up): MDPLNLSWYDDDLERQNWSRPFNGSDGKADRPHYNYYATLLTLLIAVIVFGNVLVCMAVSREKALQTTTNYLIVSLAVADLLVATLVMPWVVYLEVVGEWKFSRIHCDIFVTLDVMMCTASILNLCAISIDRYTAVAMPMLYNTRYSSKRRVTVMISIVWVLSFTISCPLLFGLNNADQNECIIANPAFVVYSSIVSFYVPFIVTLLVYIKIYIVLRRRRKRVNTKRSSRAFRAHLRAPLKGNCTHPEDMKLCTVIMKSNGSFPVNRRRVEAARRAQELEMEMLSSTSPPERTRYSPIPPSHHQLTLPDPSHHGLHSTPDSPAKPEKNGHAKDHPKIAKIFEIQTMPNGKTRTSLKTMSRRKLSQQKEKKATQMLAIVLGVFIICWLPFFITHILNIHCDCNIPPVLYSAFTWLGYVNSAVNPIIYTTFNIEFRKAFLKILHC
Beta-2 adrenergic receptor (Homo sapiens), sequence (P07550 whole entry, looked up): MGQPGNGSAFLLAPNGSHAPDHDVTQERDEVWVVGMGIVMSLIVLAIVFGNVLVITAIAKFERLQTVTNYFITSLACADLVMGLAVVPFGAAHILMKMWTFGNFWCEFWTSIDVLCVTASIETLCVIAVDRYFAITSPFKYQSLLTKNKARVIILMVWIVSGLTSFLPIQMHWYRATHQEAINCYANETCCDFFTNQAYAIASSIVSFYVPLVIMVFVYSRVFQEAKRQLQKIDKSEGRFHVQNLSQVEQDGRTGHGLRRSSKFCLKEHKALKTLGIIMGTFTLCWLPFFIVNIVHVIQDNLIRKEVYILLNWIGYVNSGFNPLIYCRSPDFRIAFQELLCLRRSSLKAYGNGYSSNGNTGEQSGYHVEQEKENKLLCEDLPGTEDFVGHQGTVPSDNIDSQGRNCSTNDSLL

O=S(=O)(O)SSS(=O)(=O)O
not listed: [17] | [18]
inactive: all other assays above

CCOC(=O)[C@@](C)(N)Cc1ccc(O)c(O)c1
not listed: [11] | [15] | [18]
inactive: all other assays above

C=C(C)C(=O)OCCOP(=O)(O)OCCOC(=O)C(=C)C
not listed: [10] | [18]
inactive: all other assays above

CCN1CCC[C@H]1CNC(=O)c1c(OC)ccc(Br)c1OC
not listed: [15] | [16] | [17] | [18]
inactive: all other assays above

CC(C)C(=O)OCCc1ccccc1
not listed: [11] | [12] | [18]
inactive: all other assays above

O=Cc1ccccc1S(=O)(=O)O
not listed: [9] | [15]
inactive: all other assays above

CCCNC(C)(C)COC(=O)c1ccccc1
not listed: [9] | [15]
inactive: all other assays above

From PubChem BioAssay (Tox21)
